Bioassay records from PubChem.
Sampled rows, rich in hits. Any-hit rate of the full collection: about 10%.
GPT2 inh = inhibitors of human GPT2 alanine aminotransferase | Q8TD30 | Recombinant GPT2, coupled pyruvate oxidase/HRP Amplex Red fluorescence | Potency, µM (titrated, usually from 57.7 µM), most hits filed as inhibitors | 0.25% of 100,000 active; note: nearly all actives have a fitted effect of over 60% in size
Target sequence (Q8TD30 whole entry, looked up): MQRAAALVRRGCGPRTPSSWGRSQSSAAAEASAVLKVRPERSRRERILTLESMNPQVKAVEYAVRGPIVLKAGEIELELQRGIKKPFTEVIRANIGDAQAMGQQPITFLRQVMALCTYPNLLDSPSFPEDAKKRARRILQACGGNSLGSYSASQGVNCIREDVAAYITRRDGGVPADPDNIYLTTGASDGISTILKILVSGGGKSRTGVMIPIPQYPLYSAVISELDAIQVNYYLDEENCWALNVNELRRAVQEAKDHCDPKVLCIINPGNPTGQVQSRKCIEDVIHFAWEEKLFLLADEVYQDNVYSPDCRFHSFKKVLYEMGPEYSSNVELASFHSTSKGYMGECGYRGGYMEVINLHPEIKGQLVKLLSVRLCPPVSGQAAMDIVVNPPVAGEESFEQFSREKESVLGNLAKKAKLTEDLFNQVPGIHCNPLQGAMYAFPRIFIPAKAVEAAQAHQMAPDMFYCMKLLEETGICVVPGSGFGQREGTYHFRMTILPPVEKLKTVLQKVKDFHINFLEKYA
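Recombinant GPT2 (10ng/uL) with 250uM a-KG and 2mM L-alanine, 30 min at room temperature, in HEPES pH 7.5 buffer. Pyruvate detected by pyruvate oxidase/HRP/Amplex Red fluorescence after 30 min in the dark; AOA (50uM) as positive control.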
HEK cytotox = cytotoxic compounds in HEK 293 cells; Potency, µM (series often up to 115 µM), most hits filed as inhibitors; 6.6% of 94,000 active; HEK 293 viability, ATP luminescence (CellTiter-Glo), 48-72 h; note: nearly all actives have a fitted effect of over 60% in size
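HEK 293 cells at 250 cells/well were exposed to compounds by pintool transfer for 48 or 72 hr at 37 degree Celsius, 5% CO2. Viability was read as ATP-coupled luminescence with CellTiter-Glo after 10 min at room temperature.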
NIH3T3 tox = kills NIH 3T3 cells. NIH 3T3 viability, CellTiter-Glo ATP luminescence, 48-72 h. Potency, µM (highest dose often 96.7 µM), usual class: inhibitors. 4.3% of 94,000 active; note: nearly all actives have a fitted effect of over 55% in size
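Mouse fibroblast NIH 3T3 cells, 400 per well, received compound via pintool and were incubated for 48 or 72 hr prior to CellTiter-Glo ATP luminescence measurement.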
FLuc inh = Photinus pyralis luciferase inhibition; P08659; purified P. pyralis luciferase, luminescence, biochemical; Potency, µM (highest dose often 115 µM), most hits filed as inhibitors; 2.5% of 76,000 active; AID 1347043; note: nearly all actives have a fitted effect of over 65% in size
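Luminescence read by CCD imaging after purified firefly luciferase (10nM final) was added to substrate buffer holding 10uM D-luciferin and 10uM ATP, pH 7.5, pre-dosed with compound.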
NPR1 antag = antagonists of human natriuretic peptide receptor Npr1; Potency, µM (series often up to 46.3 µM), actives largely listed as inhibitors; HEK293 hNpr1 GloSensor cGMP, ANP-stimulated luminescence; P16066; 1.6% of 76,000 active; calls by dose curve; note: nearly all actives have a fitted effect of over 60% in size
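Compound pre-incubated 30 min at room temperature on GloSensor-loaded HEK293 cells stably carrying hNpr1 and the pGS-40F cGMP biosensor. Stimulation uses hNppA at 0.1 nM final; luminescence is taken at baseline and 20 min post-agonist.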
Of the large screens only hits and unclear results are named; the others gave an inactive call; ! = a repeat was not active. Unless noted, calls come from the whole dose curve; as a rule, active = well fitted curve in the direction sought with a large enough effect; inconclusive = small, poorly fitted or top-dose-only effect, or another doubt; inactive = no such curve, though single readings can be large; an effect the other way counts as inactive or inconclusive.

Cc1cccc(-c2nc(CN3CCC(C(=O)NCCc4noc(-c5ccncc5)n4)CC3)c(C)o2)c1	none (no result: FLuc inh, NPR1 antag)
COc1ccccc1-c1cnc2n[nH]c(-c3ccc4c(c3)OCO4)c2n1	GPT2 inh inconclusive, HEK cytotox 35µM, NIH3T3 tox 35µM, NPR1 antag inconclusive
CC[C@H]1OC(=O)[C@H](C)[C@@H](O[C@H]2C[C@@](C)(OC)[C@@H](O)[C@H](C)O2)[C@H](C)[C@@H](O[C@H]2O[C@H](C)C[C@H](N(C)C)[C@H]2O)[C@](C)(O)C[C@@H](C)C(=O)[C@H](C)[C@@H](O)[C@]1(C)O	none (no result: HEK cytotox, NIH3T3 tox, FLuc inh, NPR1 antag)
Cc1cnc(CNC(=O)c2cc(CN3CCC(Cc4ccccc4)CC3)on2)cn1	HEK cytotox inconclusive
Cc1ccc(-c2noc(CNC(N)=O)n2)nn1	HEK cytotox inconclusive
O=C(NCCc1ccc(Cl)cc1)C1CCCN(Cc2cccc(-c3ccsc3)c2)C1 (centres undefined)	HEK cytotox 22.4µM, NIH3T3 tox 14.1µM (no result: GPT2 inh, FLuc inh, NPR1 antag)
CC1(C(=O)NCc2cnccn2)CCCc2cnc(NCc3ccccc3)nc21 (centres undefined)	NIH3T3 tox 89.1µM
COc1ccccc1-c1cnc(Nc2ccc3c(c2)OCCO3)c2c1CCO2	HEK cytotox inconclusive, FLuc inh 14.1µM, NPR1 antag inconclusive
C[C@]12CCC[C@](C)(C(=O)O)C1CCC13C=C(CO)C(CCC12)C3 (some centres undefined)	none (no result: HEK cytotox, NIH3T3 tox, FLuc inh, NPR1 antag)
CN(C)c1cccc(-c2nc(N3CCOCC3)cc3c2CN(Cc2cnn(C)c2)C3=O)c1	HEK cytotox inconclusive, NIH3T3 tox 44.7µM
CN(C)c1ccc(CN2CC[C@H](c3nc4ncccc4[nH]3)C2)cc1	none
CCc1nc2c(c(-c3ccc(OC)cc3)n1)CCN(Cc1cccc3ccccc13)CC2	HEK cytotox inconclusive, NIH3T3 tox inconclusive (no result: FLuc inh, NPR1 antag)
COc1ccc2[nH]c3c(c2c1)CCNC31CCN(S(=O)(=O)c2cccnc2)CC1	HEK cytotox 25µM, NIH3T3 tox inconclusive
CC1(C(=O)NC2CC2)CCc2cnc(Nc3ccccc3)nc21 (centres undefined)	HEK cytotox 40µM, NIH3T3 tox 28µM, NPR1 antag inconclusive
COc1ccc(CN2C(=O)[C@@H]3C[C@@H](CN3Cc3ccccc3)Oc3ccccc32)cc1	HEK cytotox 50.1µM, NIH3T3 tox inconclusive
c1ccc(CN(Cc2ccccn2)[C@H]2C[C@H]3CCOC[C@@]3(c3ccccc3)C2)cc1	HEK cytotox 50µM, NIH3T3 tox inconclusive (no result: GPT2 inh, FLuc inh, NPR1 antag)
Cc1noc(C)c1S(=O)(=O)N1C[C@@H](C(N)=O)[C@H](C2CCN(C)CC2)C1	none
CC(C)(C)c1ccc(NC(=O)O[C@@H]2CO[C@H]3[C@@H]2OC[C@@H]3Nc2nccc(-c3ccc(-c4ccccc4)cc3)n2)cc1	HEK cytotox 28.2µM, NIH3T3 tox 39.8µM
Cc1ccc(C(=O)N2CCC(n3cnnc3-c3ccccc3)CC2)cc1F	none
Cc1ccc(C)c(C(=O)N2CCN(C(=O)c3nnn4c3COC(c3ccc(Cl)cc3)C4)CC2)c1 (centres undefined)	HEK cytotox 44.7µM, NIH3T3 tox inconclusive, NPR1 antag inconclusive
COc1ccc(C(=O)N2CC(C(=O)NC3CCCCC3)C3(CCOCC3)C2)cc1 (centres undefined)	none
CCC(C(=O)N1CCc2onc(-c3ccc(F)c(F)c3)c2C1)n1cccn1 (centres undefined)	HEK cytotox inconclusive
CCn1cc(S(=O)(=O)N2CCC3(CC2)CN(C(C)=O)CC3COC)cn1 (centres undefined)	none
CC(C)C[C@@H]1N[C@H](C(=O)NC2CCC2)Cc2cn(Cc3ccncc3)c3cccc1c23	HEK cytotox inconclusive, NIH3T3 tox 79.4µM, NPR1 antag inconclusive
O=C(NCc1c[nH]c2ncccc12)c1cccnc1	none
CC(C)c1ccccc1OCC(=O)c1ccc2c(c1)N(CC(=O)N1CCCCC1)C(=O)CO2	HEK cytotox inconclusive, NIH3T3 tox inconclusive
COCCOC1CCN(C(=O)c2cn[nH]c2-c2ccc(F)cc2)CC1	FLuc inh inconclusive
COc1ccc(-c2ccnc3nc(C4CCC4)nn23)cc1	HEK cytotox inconclusive, NIH3T3 tox inconclusive
Cc1ccc(-c2noc(CCCC(=O)N3CCC(c4nc(C(=O)N5CCCC5)c(C)o4)CC3)n2)cc1	HEK cytotox 35µM, NIH3T3 tox inconclusive (no result: FLuc inh, NPR1 antag)
Cc1ccc(-c2cccc(CN3CCCC(c4nc5ccc(F)cc5c(=O)[nH]4)C3)c2)c(C)c1 (centres undefined)	HEK cytotox 32µM!, NIH3T3 tox 40µM
Cc1noc(C)c1CN1CCNc2cc(Nc3ccccc3)ncc2C1	HEK cytotox inconclusive, FLuc inh 35µM
Oc1cccc(CN(Cc2ccsc2)Cc2ccco2)c1	HEK cytotox 35.5µM, NIH3T3 tox 31.6µM
CCc1nc2c(c(-c3ccc(Cl)cc3)n1)CN(Cc1cccc(F)c1)CC2	HEK cytotox 20µM, NIH3T3 tox 11µM
COc1ccccc1N1CCN(C(=O)Nc2n[nH]c(Cc3ccccc3)n2)CC1	HEK cytotox 25µM, NIH3T3 tox inconclusive
Cc1nn(-c2ccccc2)c2c1C(C)N(C1CCN(C(=O)c3cccc(C(F)(F)F)c3)C1)C2=O (centres undefined)	HEK cytotox 35µM, NIH3T3 tox inconclusive (no result: GPT2 inh, FLuc inh, NPR1 antag)
COc1cc(-c2cc(-c3ccccc3)nc3c(C)noc23)ccn1	NIH3T3 tox inconclusive
COC1CCC12CCN(Cc1ccc(C(F)(F)F)cc1)CC2 (centres undefined)	none (no result: FLuc inh, NPR1 antag)
C[C@@H]1O[C@@H](O[C@H]2[C@@H]3C=CO[C@@H](O[C@@H]4O[C@H](CO)[C@@H](O)[C@H](O)[C@H]4O)[C@@H]3[C@@]3(CO)O[C@@H]23)[C@H](O)[C@H](OC(=O)/C=C/c2ccccc2)[C@H]1O	none (no result: HEK cytotox, NIH3T3 tox, FLuc inh, NPR1 antag)
COc1ccccc1-c1cccc(C(=O)N2CCN([S+](=O)([O-])c3c(C)noc3C)CC2)c1	HEK cytotox inconclusive (no result: FLuc inh, NPR1 antag)
O=C(CCc1ccccc1)N1CCNc2cnc(Nc3ccc(-n4ccnc4)cc3)nc2C1	HEK cytotox inconclusive, NIH3T3 tox inconclusive
CC(c1cccs1)N(C)Cc1ccsc1 (centres undefined)	none
O=C(c1cccc2cnccc12)N1CCCC2(C=Cc3ccccc3O2)CC1 (centres undefined)	HEK cytotox 44.7µM, NIH3T3 tox inconclusive
